Laboratory results: ChEMBL document CHEMBL3988442, “University of Dundee, Small-Polar-MMV Screening Library” (2021)

target: T1, Aspartate--tRNA(Asp/Asn) ligase (Mycobacterium tuberculosis (strain ATCC 25618 / H37Rv)) (UniProt P9WFW3); experiment: Assay for Asp RNA synthetase-1 from Mycobacterium tuberculosis; type: functional; set-up: scale not given: in the data most compounds retested in dose-response had high values; conditions: 30 µM
T1 sequence (whole entry): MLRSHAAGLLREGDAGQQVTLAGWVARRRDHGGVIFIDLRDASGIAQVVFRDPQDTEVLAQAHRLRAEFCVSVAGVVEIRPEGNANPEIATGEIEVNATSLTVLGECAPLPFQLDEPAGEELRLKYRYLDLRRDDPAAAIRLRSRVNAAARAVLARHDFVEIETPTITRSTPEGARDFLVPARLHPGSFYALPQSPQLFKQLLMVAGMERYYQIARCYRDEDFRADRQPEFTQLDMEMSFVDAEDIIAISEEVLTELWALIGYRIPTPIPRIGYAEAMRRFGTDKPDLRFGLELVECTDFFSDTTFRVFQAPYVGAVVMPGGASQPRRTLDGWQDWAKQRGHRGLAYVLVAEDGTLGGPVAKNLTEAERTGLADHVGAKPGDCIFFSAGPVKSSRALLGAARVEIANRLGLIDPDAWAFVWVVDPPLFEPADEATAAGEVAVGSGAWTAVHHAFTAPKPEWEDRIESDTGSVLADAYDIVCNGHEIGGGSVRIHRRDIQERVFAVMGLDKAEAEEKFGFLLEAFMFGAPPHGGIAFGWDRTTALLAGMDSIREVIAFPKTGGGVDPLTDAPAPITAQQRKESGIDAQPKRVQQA

| Compound | Percent Effect |
| --- | --- |
| CCCC(NC(=O)c1cc(C)ccc1C)c1nnn[nH]1 (stereo not given) | -2.52% |
| CCCC(C)CN1CCC(n2cc(C3CCCC3)nn2)CC1 (stereo not given) | 2.26% |
| O=C(Nc1cccc(OCc2cccc(F)c2)c1)C1COCCO1 (stereo not given) | 0.563% |
| CN(C)c1ccc(CCNC(=O)C2CCC(=O)N(C3CCCC3)C2)cc1 (stereo not given) | -4.1% |
| COC(=O)CCN1CCCC1c1ccccc1Cl (stereo not given) | 2.1% |
| CC(Sc1nnnn1C1CCOCC1)C(=O)NC1CCCCC1 (stereo not given) | 1.09% |
| COc1cccc(-c2noc(-c3ccc(NCC4CC4)nc3)n2)c1OC | -3.57% |
| CC(C)Nc1ncc(CN2C[C@@H](CN3CCC(O)CC3)[C@@H](CO)C2)cn1 | -1.99% |
| c1nc(N2CCCCC2Cn2cncn2)c2ccsc2n1 (stereo not given) | -0.379% |
| c1cnn(CC2CCCCN2c2ncnc3sccc23)c1 (stereo not given) | 2.59% |
| CCOCC(=O)N1C[C@@H](NC(C)=O)[C@H](c2ccc(OC)cc2)C1 | -0.287% |
| O=C(NCCc1csc(N2CCCC2)n1)N(C1CCCC1)C1CC1 | 4.33% |
| CCN(CC1CN(Cc2ncc[nH]2)CCO1)c1cccnn1 (stereo not given) | -3.05% |
| COc1ncccc1NC(=O)N1CCC(CN2CCOCC2)CC1 | -3.02% |
| COc1ccc(-n2cnnc2SCCC#N)cn1 | -0.885% |
| Cn1c(C(=O)N2CCC(C(=O)N3CCCC3)CC2)c(Cl)c2ccccc21 | -5.07% |
| CCc1nsc(NC2CCCn3nc(CC)nc32)n1 (stereo not given) | 1.74% |
| CC(NC(=O)NCCCn1cccn1)c1cccnc1 (stereo not given) | -3.83% |
| CN(Cc1ccccc1)C1(C(=O)O)Cc2ccccc2C1 | -1.53% |
| O=C(NCCN1CCOCC1)NCc1ncc(-c2ccccc2)o1 | 1.62% |

| Compound | Percent Effect |
| --- | --- |
| O=C(CC1=CCCCC1)NCCc1csc(N2CCCC2)n1 | 2.52% |
| Cc1cnn(CCNCc2ccc(OCC(N)=O)cc2)c1 | -4.2% |
| CCCS(=O)(=O)N1CCC(NC(=O)c2cc(C)c(CC)s2)CC1 | -2.13% |
| CCC(=O)N1CC[C@@H](c2ccc3ccccc3c2)[C@H](O)C1 | 2.26% |
| CCOc1ncccc1CNC(=O)N1CCCC1c1ccncc1 (stereo not given) | -0.287% |
| CCC(=O)NCC(=O)NCc1cc(Br)ccc1OC(F)F | -1.92% |
| O=c1oc(-c2cccs2)nn1CC(O)c1ccccc1 (stereo not given) | 1.71% |
| O=S1(=O)C[C@@H]2[C@H](C1)N(Cc1cc(Cl)cc(Cl)c1)CCN2CC1CC1 | 0.655% |
| CCc1cc(N2CCSCC2)n2nc(C)c(C)c2n1 | 4.1% |
| N#CC(Sc1nnnn1C1CCOCC1)C1CCCCC1 (stereo not given) | -2.4% |
| COc1cc(C)c(CN2CCC3(CC2)C(C(=O)O)CC(=O)N3C)cc1C (stereo not given) | -0.678% |
| COc1ccc(NC(=O)CCC2CCCN(Cc3ncon3)C2)cc1Cl (stereo not given) | -0.862% |
| Cc1nn(C)cc1CNC(=O)c1cn(CCC2CCCCN2)nn1 (stereo not given) | -2.13% |
| O=C(NC1(c2nnn(Cc3ccncc3)n2)CCCC1)c1ccccc1 | -0.678% |
| CNC(=O)Cn1cc(C#N)c(=O)c2cc(Br)ccc21 | 0.0345% |
| CSc1cccc(CNC(=O)C2CC(=O)N(CCN(C)C)C2)c1 (stereo not given) | 2.84% |
| CCCS(=O)(=O)N1C[C@H]2OC(=O)N(CCc3cccc(Cl)c3)[C@H]2C1 | -4.26% |
| COC(=O)CCN1CCCC1c1cccc2c1OCCO2 (stereo not given) | -1.34% |
| O=C(c1ccc2c(c1)CCC2)N1C[C@@H](CN2CCOCC2)[C@@H](CO)C1 | 1.28% |
| CSC(C)(C)CNC(=O)NC1CCN(C)CC1 | -4.75% |
